Autofluor counter: compound fluorescence in toxin protease inhibitor counterscreen; fluorescence intensity (no concentration beside the values); compound autofluorescence counterscreen, microsphere flow cytometry; stronger effect = higher value; hit rate 3.1% among 360,000; in the data active = fluorescence intensity above about 16000; inconclusive = no clear call, values can overlap the other calls
Anthrax LF prot: inhibitors of Bacillus anthracis lethal factor protease; multiplex microsphere protease cleavage assay, LF; inhibition, % at 10 µM; hit rate 0.12% among 360,000; note: plate controls were buffer without enzyme for full effect and enzyme alone for no effect
BoNT-A LC inh2: blocks Botulinum neurotoxin A light chain protease. multiplex microsphere protease substrate cleavage, flow cytometry. inhibition, % at 10 µM. hit rate 0.17% among 360,000; note: plate controls were buffer without enzyme for full effect and enzyme alone for no effect
MazEF act: MazEF (E. coli) toxin RNase activation | P0AE70 | FAM/BHQ RNA-DNA oligo cleavage fluorescence, 5 h | activation, % at 20 µM | hit rate 0.32% among 350,000 | AID 504720; in the data active = activation above about 50%
Target sequence (P0AE70 whole entry, looked up): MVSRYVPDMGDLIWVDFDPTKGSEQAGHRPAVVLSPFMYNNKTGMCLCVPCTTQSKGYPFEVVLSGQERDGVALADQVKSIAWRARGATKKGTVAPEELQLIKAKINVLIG
BoNT-F LC inh: inhibitors of Botulinum neurotoxin F light chain protease; Multiplex microsphere protease cleavage assay, flow cytometry; inhibition, % at 10 µM; AID 588497; hit rate 0.22% among 360,000; in the data active = inhibition above about 35%, passing the limit was not always enough; inconclusive = no clear call, values can overlap the other calls; note: plate controls were buffer without enzyme for full effect and enzyme alone for no effect
* marks the source's active call; other numbers are inactive results. Hits are enriched below; roughly 3.6% of the tested compounds scored in any of these assays. Cut-off read from the data, not from the text of the source, unless noted: active = inhibition above about 30%; inconclusive = no clear call, values can overlap the other calls; inactive = below that.

For CCCN(CC(=O)Nc1ccccc1OC)C(=O)CN1C(=O)NC(C)(C)C1=O the results were Autofluor counter 3048, Anthrax LF prot -7, BoNT-A LC inh2 -1, MazEF act 1 and BoNT-F LC inh -5.
COC(=O)C1=CN(c2ccc(F)cc2)C=C(C(=O)OC)C1c1cccc([N+](=O)[O-])c1 was read as Autofluor counter 3126, Anthrax LF prot -7, BoNT-A LC inh2 -1, MazEF act 6 and BoNT-F LC inh -7.
Screening CC(C)Cc1nnc(NS(=O)(=O)Cc2ccccc2)s1 returned Autofluor counter 21019*, Anthrax LF prot 2, BoNT-A LC inh2 7, MazEF act 2 and BoNT-F LC inh 8.
O=C(NC1CCCC1)C1C2C=CC(C2)C1C(=O)N1CCOCC1 (stereo not given) was read as Autofluor counter 21400*, Anthrax LF prot -2, BoNT-A LC inh2 inconclusive, MazEF act 7 and BoNT-F LC inh 3.
`CCC(C)c1ccccc1NC(=O)COC(=O)c1ccc(C)c(NC(=O)c2ccco2)c1` (stereo not given) gave Autofluor counter 21016*, Anthrax LF prot 0, BoNT-A LC inh2 0, MazEF act 10 and BoNT-F LC inh 0.
`O=C(NCCc1ccccc1)c1cc2ncc(Br)cn2n1` gave Autofluor counter 2715, Anthrax LF prot 2, BoNT-A LC inh2 1, MazEF act -2 and BoNT-F LC inh 0.
CNC(=O)CSc1nc2nn(-c3ccccc3)c(=O)c-2c2n1CCCCC2 was read as Autofluor counter 21375*, Anthrax LF prot -1, BoNT-A LC inh2 -3, MazEF act -13 and BoNT-F LC inh -2.
`O=C(COc1coc(CN2CCc3ccccc3C2)cc1=O)Nc1ccc(F)cc1F` gave Autofluor counter 5436, Anthrax LF prot -3, BoNT-A LC inh2 -2, MazEF act 211* and BoNT-F LC inh -5.
`COc1ccc2nc(N3CCCC3)c(C#N)cc2c1` gave Autofluor counter 3689, Anthrax LF prot 0, BoNT-A LC inh2 6, MazEF act 70* and BoNT-F LC inh -5.
Cc1ccc(NC(=S)NCCN2CCOCC2)cc1C was read as Autofluor counter 20237*, Anthrax LF prot 2, BoNT-A LC inh2 -2, MazEF act -1 and BoNT-F LC inh -5.
For CCOC(=O)N1CCN(C(=O)c2oc3ccc(S(=O)(=O)N4CCCCC4)cc3c2C)CC1 the results were Autofluor counter 18639*, Anthrax LF prot -10, BoNT-A LC inh2 4, MazEF act 3 and BoNT-F LC inh 7.
For COc1cccc(C(NC(C)=O)c2nc(-c3ccc(OC)nc3)cs2)c1 (stereo not given) the results were Autofluor counter 4102, Anthrax LF prot -3, BoNT-A LC inh2 0 and BoNT-F LC inh -4.
CC1=CC(=O)Nc2cncnc2N1 was read as Autofluor counter 4207, Anthrax LF prot -2, BoNT-A LC inh2 0, MazEF act 8 and BoNT-F LC inh 4.
For COc1cc(C(c2c(C)[nH][nH]c2=O)c2c(C)[nH][nH]c2=O)ccc1OC(=O)c1cccc([N+](=O)[O-])c1 the results were Autofluor counter 2480, Anthrax LF prot -3, BoNT-A LC inh2 1, MazEF act 7 and BoNT-F LC inh -5.
Cc1ccc(-c2noc(CCCC(=O)N3CCOCC3)n2)cc1 was read as Autofluor counter 20543*, Anthrax LF prot -1, BoNT-A LC inh2 4, MazEF act 2 and BoNT-F LC inh 5.
CCC(=NCCCn1ccnc1)c1c(O)n(-c2ccccc2)c(=O)[nH]c1=O was read as Autofluor counter 4102, Anthrax LF prot -25, BoNT-A LC inh2 inconclusive, MazEF act -3 and BoNT-F LC inh inconclusive.
CCCNC(=O)C1(C)CCN(C(=O)c2c(F)ccc(C)c2F)C1 (stereo not given) was read as Autofluor counter 3965, Anthrax LF prot 0, BoNT-A LC inh2 0 and BoNT-F LC inh 6.
Cc1noc(C)c1C(=O)N1CCN(CCc2ccccc2)CC1 was read as Autofluor counter 24658*, Anthrax LF prot -1, BoNT-A LC inh2 inconclusive, MazEF act 11 and BoNT-F LC inh -6.
CCOC(=O)CN1C=C(c2ccc3ccccc3n2)C(C[N+](=O)[O-])c2ccccc21 (stereo not given) was read as Autofluor counter 7947, Anthrax LF prot -4, BoNT-A LC inh2 2, MazEF act 233* and BoNT-F LC inh 6.
`Cc1cc(=O)n2nc(N3CCC(C(=O)Nc4cccc(Cl)c4C)CC3)sc2n1` gave Autofluor counter 6156, Anthrax LF prot -5, BoNT-A LC inh2 0, MazEF act 2 and BoNT-F LC inh 2.
For CCc1nnc(NC(=O)CN2CCN(C3CCCCC3)CC2)s1 the results were Autofluor counter 7712, Anthrax LF prot -2, BoNT-A LC inh2 -1, MazEF act 11 and BoNT-F LC inh -5.
Screening CCC12CC1(C(=O)OC)C(=O)N1CCc3c([nH]c4ccccc34)C12 (stereo not given) returned Autofluor counter 5752, Anthrax LF prot -1, BoNT-A LC inh2 1 and BoNT-F LC inh -4.

From PubChem
